Screening results: PubChem BioAssay, National Center for Advancing Translational Sciences (NCATS)
NPR1 antag = antagonists of human natriuretic peptide receptor Npr1. 1.6% of 76,000 active. HEK293 hNpr1 GloSensor cGMP, ANP-stimulated luminescence. Potency, µM (titrated, usually from 46.3 µM), inactives show top-dose activity change, negative = inhibition, hits mostly inhibitors. P16066; calls by dose curve; also: nearly all actives have a fitted effect of over 60% in size
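Compound pre-incubated 30 min at room temperature on GloSensor-loaded HEK293 cells stably carrying hNpr1 and the pGS-40F cGMP biosensor. Stimulation uses hNppA at 0.1 nM final; luminescence is taken at baseline and 20 min post-agonist.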
3T3 cytotox = cytotoxic compounds in NIH 3T3 cells; NIH 3T3 viability, CellTiter-Glo ATP luminescence, 48-72 h; Potency, µM (top dose mostly 96.7 µM), inactives show top-dose activity change, negative = cytotoxicity, usual class: inhibitors; 4.3% of 94,000 active; also: nearly all actives have a fitted effect of over 55% in size
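Mouse fibroblast NIH 3T3 cells, 400 per well, received compound via pintool and were incubated for 48 or 72 hr prior to CellTiter-Glo ATP luminescence measurement.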
Luciferase inh = Photinus pyralis luciferase inhibition; P08659; purified P. pyralis luciferase, luminescence, biochemical; Potency, µM (highest dose often 115 µM), actives largely listed as inhibitors; 2.5% of 76,000 active; AID 1347043; also: nearly all actives have a fitted effect of over 65% in size
Target sequence (P08659 whole entry, looked up): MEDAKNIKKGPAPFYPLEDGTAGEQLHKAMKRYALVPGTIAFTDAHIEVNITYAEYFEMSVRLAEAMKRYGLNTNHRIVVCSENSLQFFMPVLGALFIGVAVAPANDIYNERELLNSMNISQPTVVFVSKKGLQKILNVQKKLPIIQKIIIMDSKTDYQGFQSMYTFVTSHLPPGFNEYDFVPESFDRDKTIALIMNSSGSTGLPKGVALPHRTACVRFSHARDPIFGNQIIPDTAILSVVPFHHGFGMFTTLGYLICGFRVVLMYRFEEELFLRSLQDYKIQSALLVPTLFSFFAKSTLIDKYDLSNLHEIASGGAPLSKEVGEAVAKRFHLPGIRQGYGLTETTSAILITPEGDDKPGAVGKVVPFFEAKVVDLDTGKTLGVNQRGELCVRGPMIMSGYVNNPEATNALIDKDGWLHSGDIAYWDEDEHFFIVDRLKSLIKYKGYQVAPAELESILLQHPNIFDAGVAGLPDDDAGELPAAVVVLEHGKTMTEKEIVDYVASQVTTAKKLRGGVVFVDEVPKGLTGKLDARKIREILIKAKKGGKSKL
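Inhibitors were tested against purified firefly luciferase in a biochemical, low-substrate format (both substrates at 10uM) and luminescence measured with a CCD imager.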
HEK293 tox = cytotoxic compounds in HEK 293 cells | HEK 293 viability, ATP luminescence (CellTiter-Glo), 48-72 h | Potency, µM (top dose mostly 115 µM), for the others: at the highest dose activity change, negative = cytotoxicity, actives largely listed as inhibitors | 6.6% of 94,000 active; also: nearly all actives have a fitted effect of over 60% in size
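HEK 293 seeded at 250 cells/well receive compound via pintool. After 48 or 72 hr at 37 degree Celsius, 5% CO2 and 95% humidity, CellTiter-Glo is dispensed and luminescence read following 10 min at room temperature.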
* = called active by the depositor; i = inactive; ? = inconclusive; . = not tested or not shown; [ ] = another dose, or the depositor's remark. This is a sample that favours compounds with a hit; in the whole collection about 11% have one here. Unless noted, calls follow the shape of the dose curve; as a rule, active = well fitted curve in the direction sought with a large enough effect; inconclusive = small, poorly fitted or top-dose-only effect, or another doubt; inactive = no such curve, though single readings can be large; an effect the other way counts as inactive or inconclusive. % is scaled to controls: 0 for no effect and ±100 for the full control effect; potency is read from the fitted curve at half-maximal effect.

SMILES	NPR1 antag	3T3 cytotox	Luciferase inh	HEK293 tox
COc1cccc(-c2ccc(CN)cc2)c1	.	?	.	-28.7%[172 µM]
COc1ccc2cc(C3CN(CCC(=O)NC(C)(C)C)CCO3)ccc2c1 (stereo not drawn)	?	?	?	44.7µM*
CCCn1nc(C)cc1CN(C)C(=O)Cn1nc2n(c1=O)CCC(N)CC2 (stereo not drawn)	-0.3%	-8.3%	i	-8.5%
COCCOc1ccc2c(n1)CCN(C(=O)c1ccc(OC)nc1OC)C2	6.6%	-9.6%	i	3.2%
O=C(Nc1cc(-c2ccncc2)nn1-c1ccccc1)c1cccc(Br)c1	.	31.6µM*	.	?
O=C(NCc1ccc(Cl)nc1)c1cn2c(n1)CN(C(=O)c1ccccc1)CC2	.	-29.6%	.	-22.3%
O=C(NCCc1ccc(F)cc1)C1CCCCN1Cc1ccc(-c2ccsc2)cc1 (stereo not drawn)	.	31.6µM*	.	35.5µM*
O=C(c1ccoc1)N1CC(Oc2cccc(-c3nc(-c4ccccc4)no3)c2)C1	5.4%	?	?	?
CC1=C[C@@H](CNC(=O)NC2CCCCC2)[C@H](C(C)C)C[C@H]1Cc1nc2c(C)cccc2[nH]1	3.5%	-14.2%	i	-9.9%
COc1ccc(Nc2ccnc(N3CCN(C(=O)Nc4ccccc4)CC3)n2)cc1	.	?	.	25.1µM*
Cn1nc(C(=O)N2CCCN(c3cc(-c4ccc(Cl)cc4)[nH]n3)CC2)c2ccccc21	-27.2%	?	i	39.8µM*
Cc1noc2c(NCCCn3ccnc3)cc(-c3ccccn3)nc12	0.7%[70.6 µM]	25.1µM*	i	-23.1%[172 µM]
COCC(=O)N1CCC(c2noc(COc3ccc(F)cc3)n2)CC1	.	-12.1%	.	-12.8%
Cc1noc(C)c1-c1cnc(Nc2cccc(C(F)(F)F)c2)c2c1CCO2	-17.4%[70.6 µM]	?	?	63.1µM*
COCCN(CC1CC1)C(=O)c1ccc2nc(-c3ccc(F)cc3)cn2c1	-10.0%	-17.1%	i	?
Cc1ccc(Nc2ccnc(N3CCC(C(=O)N4CCC(Cc5ccccc5)CC4)CC3)n2)cc1	.	?	.	35.5µM*
CC(=O)Nc1cccc(-c2ncc3c(n2)OCCN(c2ccccc2)C3=O)c1	3.8%[70.6 µM]	17.8µM*	28.2µM*	-6.3%[172 µM]
O=C(c1ccncc1)N1CC2CCC(C1)N2Cc1ccc(-c2cccnc2)cc1	?	?	i	?
O=C(C1CCCN(Cc2cccc(-c3ccsc3)c2)C1)N1CCN(c2ncccn2)CC1 (stereo not drawn)	.	?	.	31.6µM*
O=C(Nc1cccc(C(F)(F)F)c1)N[C@H]1CO[C@H]2[C@@H]1OC[C@@H]2Nc1nccc(-c2ccc(-c3ccccc3)cc2)n1	0.8%	31.6µM*	i	35.5µM*
COc1cncc(Nc2cnc3ccc(-c4ccc(F)cc4)nn23)c1	-23.5%[70.6 µM]	79.4µM*	i	100µM*
Cc1ccc(CCC(=O)N[C@H](C2CCNCC2)C2CC(O)C2)cc1C (stereo partly drawn)	0.2%	-10.2%	i	-5.8%
NC(=O)c1noc2c1CN(c1cc(-c3ccccc3)nc3ccnn13)CC2	-20.5%	?	i	44.7µM*
Cc1ccc([S+](=O)([O-])NC[C@@H]2CC[C@H]3C[C@@H]2C3(C)C)cc1	?	?	i	?
O=C(OCc1ccccc1)N1CCOCC12CCN(Cc1cccs1)CC2	2.9%[70.6 µM]	28.2µM*	i	?
SMILES	NPR1 antag	3T3 cytotox	Luciferase inh	HEK293 tox
COC(=O)N1CCn2ncc(C(=O)NCc3ccc(Cl)nc3)c2C1	.	i	.	i
O=C(NCc1ccccc1)c1nc2sccn2c1-c1ccc(C(F)(F)F)cc1	.	?	.	39.8µM*
O=C(NCCc1ccccc1)C1CCCN(Cc2cccc(-c3ccc(F)cc3F)c2)C1 (stereo not drawn)	.	?	.	39.8µM*
N#Cc1cccc(C(=O)NC2CCN(c3cc(-c4ccc(F)cc4)[nH]n3)CC2)c1	-22.7%	?	i	?
c1ccc(-c2ccc3ncc(Nc4ccccn4)n3n2)cc1	-23.5%[70.6 µM]	?	i	?
Cc1ccc(-c2nc(C(=O)N3CCN(c4ccccc4F)CC3)no2)cc1	2.4%	?	?	?
O=C(Nc1cccc(C(F)(F)F)c1)N[C@H]1CO[C@H]2[C@@H]1OC[C@@H]2n1nnnc1-c1ccc2c(c1)OCO2	?	31.6µM*	i	39.8µM*
CN(C)C[C@@H]1CN(c2ccncn2)C[C@H]1NC(=O)c1nccc2ccccc12	10.6%	2.1%	i	-3.5%
Cc1cccc(CN2CCC(n3c(C)nn(C)c3=O)CC2)c1	.	-4.3%	.	0.8%
Cc1cc(=O)n(CC(=O)Nc2ccc(C)c(Cl)c2)c(N2CCc3ccccc3C2)n1	-7.4%	?	i	?
COc1ccc(CN2CCNc3cc(-c4ccccc4)ncc3C2)cc1O	-15.9%[70.6 µM]	?	i	89.1µM*
CCC(NCc1c(C(=O)N2CCCCCC2)nc2cc(C)ccn12)c1ccc(C)cc1 (stereo not drawn)	-6.7%	44.7µM*	i	17.8µM*
COc1ccc(-c2cc(-c3ccc(OC)nc3)cn3cncc23)cc1	-12.1%[70.6 µM]	39.8µM*	i	89.1µM*
COc1ccc(C(=O)N2CCc3nc(OCC4CC4)ccc3C2)cn1	3.8%	-7.0%	i	-27.4%
O=C(NCCc1ccncc1)C1CN(Cc2ccncc2)CC12CCOCC2 (stereo not drawn)	2.6%	i	i	-4.7%
C[C@H]1CCCN1C(=O)c1nnc(CNc2ccc(C(=O)O)cc2)n1-c1ccccc1	-0.1%[70.6 µM]	?	i	-12.5%[172 µM]
COC(=O)NC1CCCN(Cc2ccc(-c3cc(C)cc(C)c3)cc2)C1 (stereo not drawn)	.	44.7µM*	.	39.8µM*
Cc1ccc([S+](=O)([O-])NC2CCN(c3ccc4nnc(-c5ccccc5)n4n3)CC2)cc1	.	?	.	39.8µM*
O=C(c1cccc(O)c1)N1CCc2c(n(CCOc3ccccc3)n(-c3ccccc3)c2=O)C1	-8.5%	22.4µM*	i	-14.5%
COC[C@H]1CCCN1Cc1cn(Cc2ccccc2)nc1-c1cc2ccccc2o1	-12.3%	?	?	?
CCNc1cc(N2CCC(CCC(=O)N3CCN(c4ncccn4)CC3)CC2)ncn1	?	?	i	50.1µM*
COCc1nc(-c2ccc(OC3CN(C(=O)c4ccc(OC)nc4)C3)cc2)no1	-22.7%	-28.2%	i	?
